# In PubChem BioAssay AID2551 (National Center for Advancing Translational Sciences (NCATS), 2010):
# Where “and” joins values, the source holds several entries; their conditions need not be identical. Identical values can stand only once. The campaign covered roughly 310,000 compounds. About 17,000 (5.5%) were called active. Not shown: some 11% with an inconclusive outcome. Calls come from the whole dose curve; as a rule, active = well fitted inhibition curve with a large enough effect; inconclusive = small, poorly fitted or top-dose-only effect, or effect the other way; inactive = no such curve, though single readings can be large or run the other way. The entries come from a sample that favours actives as a whole. Entries that show only a call come without a potency.
# Biological target: Nuclear receptor ROR-gamma (Mus musculus) (UniProt P51450)
# Sequence (P51450 whole entry, looked up): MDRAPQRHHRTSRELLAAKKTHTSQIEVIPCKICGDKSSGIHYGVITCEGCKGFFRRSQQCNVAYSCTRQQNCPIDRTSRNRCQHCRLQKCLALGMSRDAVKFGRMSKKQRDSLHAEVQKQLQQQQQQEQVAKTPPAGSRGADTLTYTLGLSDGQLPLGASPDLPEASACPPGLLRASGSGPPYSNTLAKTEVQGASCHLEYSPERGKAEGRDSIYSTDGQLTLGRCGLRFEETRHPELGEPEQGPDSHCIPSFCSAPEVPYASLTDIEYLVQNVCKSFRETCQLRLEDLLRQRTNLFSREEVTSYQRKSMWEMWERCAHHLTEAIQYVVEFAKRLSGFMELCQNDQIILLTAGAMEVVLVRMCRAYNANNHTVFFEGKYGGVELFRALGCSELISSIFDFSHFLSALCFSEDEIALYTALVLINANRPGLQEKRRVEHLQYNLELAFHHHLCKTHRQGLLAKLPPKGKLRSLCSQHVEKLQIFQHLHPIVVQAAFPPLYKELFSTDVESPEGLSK
# Assay: qHTS for inhibitors of ROR gamma transcriptional activity; note: nearly all actives have a fitted effect of over 60% in size
# Conditions: Drosophila S2 Gal4-RORgamma UAS-luciferase reporter, 20 h; series mostly up to 53.6 µM
# Text: NIH Molecular Libraries Probe Production Network [MLPCN] NIH Chemical Genomics Center [NCGC] MLPCN Grant: R03 DA026211-01 Assay Provider: Dan Littman, New York University Assay Overview: The retinoic acid-related orphan receptor (ROR) gamma is a transcription factor that has a central role in the differentiation of Th17 cells, a subset of T helper cells that secrete the inflammatory cytokines IL-17, IL-17F, and IL-22. Th17 cells have been implicated in graft versus host disease, autoimmune disease and asthma. ROR gamma is induced in naive T helper cells in the presence of TGF-beta combined with IL-6, IL-21, or IL-23, and thereafter directs the expression of the Th17 lineage cytokines. To study the mechanism of action of ROR gamma, an insect cell-based assay was screened. This Drosophila Schneider cell line was stably transfected with two vectors: a gene expressing a fusion of the Gal4 DNA binding domain and ROR gamma transactivation domain under the control of the metallothionine promoter and a Photinus luciferase reporter regulated by the Gal4 binding site enhancer, UAS. […] Small molecule inhibitors of ROR gamma activity are detected by a decrease in luciferase reporter activity.
# Assay Protocol Summary: For screening, 600 cells in 4 uL/well were dispensed into white solid 1536-well plates (Grenier) using a solenoid-based dispenser. Following transfer of 23 nL compound or DMSO vehicle by a pin tool, the plates were incubated 1 hr at ambient temperature, and 1 uL/well copper sulfate (700 uM final concentration) was added. The plates were centrifuged 15 s at 1000 RPM and incubated 20 hr at ambient temperature. After addition of 1.5 uL Photinus luciferase detection reagent, the plates were incubated 10 min at ambient temperature and then read by an ViewLux (Perkin Elmer) to detect luminescence. Keywords: NIH Roadmap, MLPCN, MLI, MLSMR, qHTS, NCGC, qHTS, nuclear hormone receptor, retinoic acid-related orphan receptor, ROR gamma
# Potency is the fitted concentration of half-maximal effect.
row,Compound,Potency
1,Cc1ccccc1N/N=C/c1ccc(N2CCOCC2)cc1,inactive
2,C/C(=N/NC(=O)c1ccc(Br)o1)c1ccc(C)o1,inactive
3,COc1cc2c(C(=O)N(C)c3cc(Cl)ccc3OC)cn(C)c(=O)c2cc1OC,inactive
4,CC1CC(c2ccccc2)n2nc(NC(=O)c3cccs3)nc2N1 (stereo unspecified),14.1 µM (active)
5,CCn1cc(CCC(=O)NCc2ccc(F)cc2)c2ccccc21,inactive
6,COc1ccccc1-c1sc2ccccc2c1-c1ccc(C(C)=O)cc1,inactive
7,CCOC(=O)c1sc(=NC(=O)c2ccc(Br)cc2)n(C)c1C,inactive
8,COc1ccccc1-n1c(-c2cc(-c3ccco3)[nH]n2)n[nH]c1=S,inactive
9,Cc1ccc(NC(=O)C(=O)NCc2ccco2)c(C)c1,inactive
10,CCCCc1nc2c(=O)[nH]c3ccccc3c2o1,inactive
11,O=C(NCC(=O)N(c1ccccc1)C(C(=O)NCC1CCCO1)c1ccccc1)c1cccs1 (stereo unspecified),inactive
12,COc1ccc(Cl)cc1CSc1ncn[nH]1,inactive
13,COc1ccc(NC2=CC(=S)NC(C)(C)C2)cc1,7.08 µM (active)
14,CCN(CC)CCn1cnc2c1c(=O)[nH]c(=O)n2Cc1ccccc1,inactive
15,Cc1csc(NC(=S)Nc2cccc(Cl)c2)n1,0.708 µM (active)
16,CCc1ccc(OCC(O)CN2CCN(CCO)CC2)cc1 (stereo unspecified),inactive
17,O=C(CCS(=O)(=O)c1ccccc1)NC1CCCC1,inactive
18,COc1ccccc1/C=C1\SC(=O)N(CCC(=O)N(C)C2CCS(=O)(=O)C2)C1=O (stereo unspecified),inactive
19,O=C(c1ccc(F)cc1)N1CCCC(C(=O)N2CCCCC2)C1 (stereo unspecified),inactive
20,C/C(=N\NC(=O)c1nc(C)cc(C)n1)c1ccccc1,inactive
21,O=C(CSCc1ccccc1)Nc1ccccc1,inactive
22,CC(C)(C)NC(=O)C(c1ccc(Cl)cc1)N(CCO)C(=O)c1snc(C(N)=O)c1N (stereo unspecified),inactive

row,Compound,Potency
1,O=C(Nc1cccc(NC(=O)c2cccc(F)c2)c1)c1ccccc1,inactive
2,O=C(N/N=C\c1cccc(Br)c1)c1ccccc1-n1cccc1,inactive
3,COC(=O)Cn1cc(C(=O)c2cccs2)c2ccccc21,inactive
4,O=C(Cn1cc(/C=N/NC(=O)c2cccc(C(F)(F)F)c2)c2ccccc21)Nc1ccc(F)cc1,11.2 µM (active)
5,CC(C)c1ccc(S(=O)(=O)N2CCN(C(=O)c3ccc(N4CCCC4)c([N+](=O)[O-])c3)CC2)cc1,inactive
6,O=C(NCCCn1ccnc1)C1CCCN(S(=O)(=O)c2cc(Cl)ccc2Cl)C1 (stereo unspecified),inactive
7,CCn1c(CSCc2c(Cl)cccc2Cl)n[nH]c1=S,3.16 µM (active)
8,CCC(Cc1ccccc1)NS(=O)(=O)c1ccc2c(c1)NC(=O)CS2 (stereo unspecified),inactive
9,Cc1sc2ncn(CC(=O)NCCCC(=O)N(C)Cc3ccccc3)c(=O)c2c1C,inactive
10,O=[N+]([O-])c1ccccc1S(=O)(=O)Nc1cccc2cccnc12,501 nM (active) and 708 nM (active)
11,CCc1cccc(C)c1NC(=S)N(CCCN1CCN(C)CC1)Cc1cccs1,inactive
12,Cc1nc(NC(=O)c2ccc3c(c2)OCCO3)ccc1Br,inactive
13,CCCCNC(=O)C(=O)c1ccccc1NC(C)=O,inactive
14,Cc1ccc(C(=O)NC2CCN(C(=O)Nc3ccc(F)cc3)CC2)cc1,inactive
15,CCN(CC)c1ccc(/C=N/NC(=O)c2cnccn2)c(O)c1,1.58 µM (active)
16,Brc1ccc(-c2csc(N/N=C/c3cccnc3)n2)cc1,inactive
17,CCOCCCN1C(=O)C2C(C(=O)Nc3ccc(OCC)cc3)C3C=CC2(O3)C1C(=O)NC1CCCCC1 (stereo unspecified),inactive
18,CCCC1CCC(=NNC(=S)NCCc2ccccc2)CC1 (stereo unspecified),5.01 µM (active)
19,COc1ccc(/C=N/NC(=O)c2ccc3c(c2)OCCO3)c(OC)c1,inactive
20,O=C(Cc1c[nH]c2ccccc12)N/N=C/c1cccc(F)c1,inactive
21,Cc1ccc(NC(=O)Cn2nc(C)c3ccccc3c2=O)c(C)c1,inactive
22,Cc1ccc(NC(=S)NC(=O)c2ccc(-c3ccccc3)cc2)c(C)c1,4.47 µM (active)

row,Compound,Potency
1,CCn1c2ccccc2c2cc(NC(=O)CNC)ccc21,inactive
2,CCN(CC)S(=O)(=O)c1ccc(N2CCOCC2)c(NC(=O)C2CSC3(C)CCC(=O)N23)c1 (stereo unspecified),inactive
3,O=C(NCCc1c[nH]c2ccccc12)C(=O)NCC1CCCO1 (stereo unspecified),inactive
4,CCCCC(c1nnnn1CS(=O)(=O)c1ccc(C)cc1)N1CCC(C(N)=O)CC1 (stereo unspecified),inactive
5,CC1=C(C(N)=O)C(c2ccc(Br)cc2)n2ncnc2N1 (stereo unspecified),inactive
6,C/C(=N\NC(=S)NCc1ccccc1)c1ccc(Cl)cc1,3.55 µM (active)
7,c1ccc(NCc2cccc3ccccc23)nc1,inactive
8,O=C(CCc1ccccc1)Nc1ccnn1C1CCN(Cc2ccc(OCCO)cc2)CC1,inactive
9,CC(C)c1ccc(/C=C/C(=O)NNC(=O)c2cccnc2)cc1,inactive
10,COc1ccccc1CN(C)C(=O)c1cc2ccccc2o1,inactive
11,CC(OC(=O)c1ccc2noc(-c3ccccc3)c2c1)C(N)=O (stereo unspecified),inactive
12,CCc1ccc(NC(=O)CN2CCC(C(=O)c3ccc(OC)cc3)CC2)cc1,inactive
13,O=C(c1c(F)cccc1Cl)N1CCN(S(=O)(=O)c2ccc3c(c2)OCCCO3)CC1,inactive
14,COc1ccc(C2=NS(=O)(=O)N(C)C(C(=O)N3CCCCC3)=C2)cc1,inactive
15,Cc1cccc(CCNS(=O)(=O)c2ccc3c(c2)NC(=O)CO3)c1,inactive
16,COCCCNC(=S)NCCNc1nc2cc(C)c(C)cc2cc1C#N,15.8 µM (active)
17,CC1(C)CCCC2=C1CC1C(=O)N(c3ccccc3)C(=O)C1C2 (stereo unspecified),inactive
18,Brc1ccc(/C=N/N2CCN(C3c4ccccc4-c4ccccc43)CC2)s1,inactive
19,Oc1c(C(c2ccccn2)N2CCOCC2)ccc2cccnc12 (stereo unspecified),1.26 µM (active)
20,CC(C)(C)c1cc(C(=O)N/N=C/c2ccc([N+](=O)[O-])s2)n[nH]1,inactive
21,Cc1cc(S(=O)(=O)NCc2ccccn2)c(Cl)cc1Cl,7.08 µM (active)
22,CCc1cc(-c2nnc(SCC(=O)NC3CC3)n2C)cs1,inactive

row,Compound,Potency
1,COCc1nnc(NC(=O)c2ccc3c(c2)OCO3)s1,inactive
2,O=C(CN1CCN(c2ccccc2)CC1)Nc1ccc(F)cc1,inactive
3,CCCNC(=O)COc1coc(CN2CCN(Cc3ccccc3)CC2)cc1=O,inactive
4,COc1cc(N2C(=O)CSC2=S)cc(OC)c1OC,inactive
5,CCOC(=O)c1ccccc1NC(=O)COC(=O)CCC(=O)N1CCOCC1,inactive
6,CCCCC1(C(=O)OCC)NC(c2ccc(O)cc2)C2C(=O)N(c3ccccc3)C(=O)C21 (stereo unspecified),inactive
7,Cc1ccc2c(c1)N(CC(=O)N1CCC(C)CC1)C(=O)c1cccnc1O2,inactive
8,COc1ccc(/C=N/NC(=O)C2CC2)c(OC)c1OC,inactive
9,O=C(C1CCCO1)N1CCN(C(=S)Nc2cccc(Cl)c2)CC1 (stereo unspecified),inactive
10,COc1ccc(S(=O)(=O)N2CCOC2CNC(=O)C(=O)NCc2ccncc2)cc1OC (stereo unspecified),inactive
11,COc1ccc(/C=C2\SC(=N)N(c3ccc(F)cc3)C2=O)cc1,inactive
12,CCOc1ccc(N(C(=O)c2snc(C(N)=O)c2N)C(C(=O)NCC2CCCO2)c2c[nH]c3ccccc23)cc1 (stereo unspecified),inactive
13,COc1cnc(-c2ccccn2)nc1Oc1ccc(C(C)(C)C)cc1,5.62 µM (active)
14,Cc1cccc(C)c1N1C(=O)CN(Cc2ccccc2)C1=S,inactive
15,Cc1occc1C(=O)NNC(=S)NCC(C)C,inactive
16,COc1ccc(C)cc1NC(=O)NCCCCc1ccccc1,inactive
17,CCN(CC)c1ccc(/C=N/NC(=O)CNC(=O)c2cccnc2)cc1,inactive
18,CCOC(=O)c1ccc(NC(=O)c2cc(=O)[nH]c3ccccc23)cc1,inactive
19,COc1cccc(CNC(=O)CCC2CCCN(C(=O)c3ccc(F)c(Cl)c3)C2)c1 (stereo unspecified),inactive
20,CC(C)=CCN1CCN(Cc2cc3ccccc3[nH]2)CC1CCO (stereo unspecified),inactive
21,Cc1ccc2cc(C)c(N3CCN(c4ccc(F)cc4)CC3)nc2c1,inactive
22,COCCNC(=O)COc1ccc(N(C)S(=O)(=O)c2ccc3ccccc3c2)cc1,inactive

row,Compound,Potency
1,N#C/C(=C/c1ccc(-c2ccccc2[N+](=O)[O-])o1)C(=O)NCCN1CCCCC1,inactive
2,CCOC(=O)N1CCN(C(=O)c2cn(C)c3ccc(S(=O)(=O)N4CCCC4)cc3c2=O)CC1,inactive
3,C/C(CC(C)C)=N\Oc1nc(C)cc(C)n1,6.31 µM (active)
4,O=C(Nc1cccc(NC(=O)c2ccc(Br)cc2)c1)c1ccccc1,inactive
5,CCOC(=O)C1(CCOC)CCN(Cc2ccc(C(=O)OC)cc2)CC1,7.08 µM (active)
6,O=C(NCCc1cccc(F)c1)C1CCCN(c2nc3ccccc3s2)C1 (stereo unspecified),inactive
7,Cc1ccn(CCC(=O)N2c3ccccc3CC2C)n1 (stereo unspecified),inactive
8,CCSc1ncc(Cl)c(C(=O)Nc2cc(C)ccc2C)n1,inactive
9,CC(C)(C)n1nnnc1C(c1ccc2ncccc2c1)N1CCSCC1 (stereo unspecified),10 µM (active)
10,S=C(NCCc1ccccc1)NCC1CCCO1 (stereo unspecified),12.6 µM (active)
11,Cc1cccc(C(=O)NCCCN2CCCC2=O)c1,inactive
12,O=C1CSC(=S)N1c1ccc(Cl)c(Cl)c1,inactive
13,CCN1CCN(C(c2cccnc2)c2cc(Cl)c3cccnc3c2O)CC1 (stereo unspecified),2.82 µM (active)
14,COc1ccc(C(=O)NCc2nnc(SCC(=O)Nc3cccc(OC)c3)o2)cc1,inactive
15,Cc1ccc(-c2ccnc3[nH]n(-c4ccccc4)c(=O)c23)cc1,inactive
16,C=CCn1c(=S)[nH]c2nc3c(cc2c1=O)COC(C)(C)C3,3.98 µM (active)
17,CCOc1ccc(N(CC(=O)NCC2CCCO2)S(=O)(=O)c2ccc(C)cc2)cc1 (stereo unspecified),inactive
18,COCC(=O)N1CCCC(C(=O)c2ccc(C(F)(F)F)cc2)C1 (stereo unspecified),inactive
